Measured values published in the supplement of paper PMC10849652.
Targets with a hit are over-represented here; the source holds about 7,900 in all. About 0.6% of all pairs of compound and target were hits. A number with no mark means an inactive call.

Legend:
Assay in all cases: log2 fold change, soluble protein after heating vs DMSO (PISA); higher = thermal stabilisation; K562 cells, 10 uM, 30 min; active = over 0.2 and 3.5 SD of the protein, either way, in both replicates (recomputed)
[1] = compound: CS(=O)(=O)c1ccc(-c2cnc(N)c(C(=O)Nc3ccccc3)n2)cc1
In short: (§1)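 Soluble protein was defined as the supernatant after 21,000xg for 90 min. It came from K562 cells at 2×10^6 cells/mL given 10 μM compound for 30 min, heated in aliquots for 3 min across 48°C-58°C, pooled, and extracted in PBS with 0.5% NP-40 at 4°C, and was quantified by TMTpro 16plex LC-MS/MS with equalised channel sums. Thermal stability against control samples, from duplicates, is reported as log2 fold change.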

crizotinib = compound: C[C@@H](Oc1cc(-c2cnn(C3CCNCC3)c2)cnc1N)c1c(Cl)ccc(F)c1Cl [crizotinib]
In short: as §1

[2] = compound: C[C@@H]1COCCN1C2=NC(=NC(=C2)C3(CC3)S(=O)(=O)C)C4=C5C=CNC5=CC=C4
In short: as §1

[3] = compound: C[C@H](C1=CC=C(C=C1)C(=O)NC2=C3C=CNC3=NC=C2)N
In short: as §1

duvelisib = compound: C[C@H](Nc1ncnc2nc[nH]c12)c1cc2cccc(Cl)c2c(=O)n1-c1ccccc1 [duvelisib]
In short: as §1

gandotinib = compound: Cc1cc(Nc2cc(CN3CCOCC3)c3nc(C)c(Cc4ccc(Cl)cc4F)n3n2)n[nH]1 [gandotinib]
In short: as §1

tozasertib = compound: Cc1cc(Nc2cc(N3CCN(C)CC3)nc(Sc3ccc(NC(=O)C4CC4)cc3)n2)n[nH]1 [tozasertib]
In short: as §1

[4] = compound: Cc1cc(SCc2sc(-c3ccc(C(F)(F)F)cc3)nc2C)ccc1OCC(=O)O
In short: as §1

doramapimod = compound: Cc1ccc(-n2nc(C(C)(C)C)cc2NC(=O)Nc2ccc(OCCN3CCOCC3)c3ccccc23)cc1 [doramapimod]
In short: as §1

ispinesib = compound: Cc1ccc(C(=O)N(CCCN)[C@@H](c2nc3cc(Cl)ccc3c(=O)n2Cc2ccccc2)C(C)C)cc1 [ispinesib]
In short: as §1

bafetinib = compound: Cc1ccc(NC(=O)c2ccc(CN3CC[C@H](N(C)C)C3)c(C(F)(F)F)c2)cc1Nc1nccc(-c2cncnc2)n1 [bafetinib]
In short: as §1

[5] = compound: Cc1cccc(CC(=O)N2CCc3c2ccc(-c2cn(C)c4ncnc(N)c24)c3F)n1
In short: as §1

nilotinib = compound: Cc1cn(-c2cc(NC(=O)c3ccc(C)c(Nc4nccc(-c5cccnc5)n4)c3)cc(C(F)(F)F)c2)cn1 [nilotinib]
In short: as §1

[6] = compound: Cc1nc(Nc2n[nH]c3c2CN(C(=O)N[C@H](CN(C)C)c2ccccc2)C3(C)C)c2sccc2n1
In short: as §1

dasatinib = compound: Cc1nc(Nc2ncc(C(=O)Nc3c(C)cccc3Cl)s2)cc(N2CCN(CCO)CC2)n1 [dasatinib]
In short: as §1

[7] = compound: Cc1ncc(-c2ccnc(Nc3ccc(S(C)(=O)=O)cc3)n2)n1C(C)C
In short: as §1

[8] = compound: Cn1cc(-c2ccc3c(c2)CCN3C(=O)Cc2cccc(C(F)(F)F)c2)c2c(N)ncnc21
In short: as §1

[9] = compound: Cn1cc(-c2ccc3nnc(C(F)(F)c4ccc5ncccc5c4)n3n2)cn1
In short: as §1

tipifarnib = compound: Cn1cncc1[C@@](N)(c1ccc(Cl)cc1)c1ccc2c(c1)c(-c1cccc(Cl)c1)cc(=O)n2C [tipifarnib]
In short: as §1

mubritinib = compound: FC(F)(F)c1ccc(/C=C/c2nc(COc3ccc(CCCCn4ccnn4)cc3)co2)cc1 [mubritinib]
In short: as §1

UniProt P13498, sequence (P13498 whole entry, looked up): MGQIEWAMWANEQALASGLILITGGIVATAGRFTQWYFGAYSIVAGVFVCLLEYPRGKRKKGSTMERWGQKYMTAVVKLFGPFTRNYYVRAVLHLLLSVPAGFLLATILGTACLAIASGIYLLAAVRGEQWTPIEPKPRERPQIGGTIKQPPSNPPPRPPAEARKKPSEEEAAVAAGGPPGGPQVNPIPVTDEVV
UniProt Q96F86, sequence (Q96F86 whole entry, looked up): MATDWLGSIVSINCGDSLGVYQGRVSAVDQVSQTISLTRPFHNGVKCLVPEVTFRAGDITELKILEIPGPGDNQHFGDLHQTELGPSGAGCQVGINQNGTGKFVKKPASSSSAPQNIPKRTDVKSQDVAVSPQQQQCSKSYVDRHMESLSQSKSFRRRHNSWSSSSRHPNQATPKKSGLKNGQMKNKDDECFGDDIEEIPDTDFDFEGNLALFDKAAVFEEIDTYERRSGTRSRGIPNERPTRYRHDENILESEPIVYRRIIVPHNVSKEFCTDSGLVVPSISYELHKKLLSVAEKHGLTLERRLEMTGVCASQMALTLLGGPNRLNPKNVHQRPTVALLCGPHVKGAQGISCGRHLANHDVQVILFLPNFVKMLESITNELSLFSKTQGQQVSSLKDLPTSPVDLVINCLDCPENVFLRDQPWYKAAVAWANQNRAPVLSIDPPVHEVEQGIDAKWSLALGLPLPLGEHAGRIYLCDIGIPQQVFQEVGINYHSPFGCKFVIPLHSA
UniProt O00148, sequence (O00148 whole entry, looked up): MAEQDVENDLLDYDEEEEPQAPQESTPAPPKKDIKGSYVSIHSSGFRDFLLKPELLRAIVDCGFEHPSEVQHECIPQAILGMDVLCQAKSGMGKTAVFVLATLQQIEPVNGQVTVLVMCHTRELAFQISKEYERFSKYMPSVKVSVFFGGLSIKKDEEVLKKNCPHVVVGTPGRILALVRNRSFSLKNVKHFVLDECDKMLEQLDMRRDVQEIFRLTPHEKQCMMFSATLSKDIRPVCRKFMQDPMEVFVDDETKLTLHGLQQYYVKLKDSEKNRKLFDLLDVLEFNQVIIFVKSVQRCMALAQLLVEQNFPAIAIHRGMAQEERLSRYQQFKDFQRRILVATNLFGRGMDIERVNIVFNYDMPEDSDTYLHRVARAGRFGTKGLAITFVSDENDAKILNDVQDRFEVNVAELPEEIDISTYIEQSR
UniProt Q16254, sequence (Q16254 whole entry, looked up): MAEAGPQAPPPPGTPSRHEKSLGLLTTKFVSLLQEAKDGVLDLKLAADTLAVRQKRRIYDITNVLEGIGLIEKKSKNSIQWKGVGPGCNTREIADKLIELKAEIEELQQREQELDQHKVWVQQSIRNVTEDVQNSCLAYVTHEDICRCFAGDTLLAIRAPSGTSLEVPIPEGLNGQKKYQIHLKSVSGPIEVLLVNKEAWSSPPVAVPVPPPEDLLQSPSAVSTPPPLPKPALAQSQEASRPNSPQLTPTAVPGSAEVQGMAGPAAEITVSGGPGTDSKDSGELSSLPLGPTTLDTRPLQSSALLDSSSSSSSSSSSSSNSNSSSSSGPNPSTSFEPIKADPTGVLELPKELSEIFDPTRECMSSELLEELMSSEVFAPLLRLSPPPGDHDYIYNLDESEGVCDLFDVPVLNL
UniProt Q03468, sequence (Q03468 whole entry, looked up): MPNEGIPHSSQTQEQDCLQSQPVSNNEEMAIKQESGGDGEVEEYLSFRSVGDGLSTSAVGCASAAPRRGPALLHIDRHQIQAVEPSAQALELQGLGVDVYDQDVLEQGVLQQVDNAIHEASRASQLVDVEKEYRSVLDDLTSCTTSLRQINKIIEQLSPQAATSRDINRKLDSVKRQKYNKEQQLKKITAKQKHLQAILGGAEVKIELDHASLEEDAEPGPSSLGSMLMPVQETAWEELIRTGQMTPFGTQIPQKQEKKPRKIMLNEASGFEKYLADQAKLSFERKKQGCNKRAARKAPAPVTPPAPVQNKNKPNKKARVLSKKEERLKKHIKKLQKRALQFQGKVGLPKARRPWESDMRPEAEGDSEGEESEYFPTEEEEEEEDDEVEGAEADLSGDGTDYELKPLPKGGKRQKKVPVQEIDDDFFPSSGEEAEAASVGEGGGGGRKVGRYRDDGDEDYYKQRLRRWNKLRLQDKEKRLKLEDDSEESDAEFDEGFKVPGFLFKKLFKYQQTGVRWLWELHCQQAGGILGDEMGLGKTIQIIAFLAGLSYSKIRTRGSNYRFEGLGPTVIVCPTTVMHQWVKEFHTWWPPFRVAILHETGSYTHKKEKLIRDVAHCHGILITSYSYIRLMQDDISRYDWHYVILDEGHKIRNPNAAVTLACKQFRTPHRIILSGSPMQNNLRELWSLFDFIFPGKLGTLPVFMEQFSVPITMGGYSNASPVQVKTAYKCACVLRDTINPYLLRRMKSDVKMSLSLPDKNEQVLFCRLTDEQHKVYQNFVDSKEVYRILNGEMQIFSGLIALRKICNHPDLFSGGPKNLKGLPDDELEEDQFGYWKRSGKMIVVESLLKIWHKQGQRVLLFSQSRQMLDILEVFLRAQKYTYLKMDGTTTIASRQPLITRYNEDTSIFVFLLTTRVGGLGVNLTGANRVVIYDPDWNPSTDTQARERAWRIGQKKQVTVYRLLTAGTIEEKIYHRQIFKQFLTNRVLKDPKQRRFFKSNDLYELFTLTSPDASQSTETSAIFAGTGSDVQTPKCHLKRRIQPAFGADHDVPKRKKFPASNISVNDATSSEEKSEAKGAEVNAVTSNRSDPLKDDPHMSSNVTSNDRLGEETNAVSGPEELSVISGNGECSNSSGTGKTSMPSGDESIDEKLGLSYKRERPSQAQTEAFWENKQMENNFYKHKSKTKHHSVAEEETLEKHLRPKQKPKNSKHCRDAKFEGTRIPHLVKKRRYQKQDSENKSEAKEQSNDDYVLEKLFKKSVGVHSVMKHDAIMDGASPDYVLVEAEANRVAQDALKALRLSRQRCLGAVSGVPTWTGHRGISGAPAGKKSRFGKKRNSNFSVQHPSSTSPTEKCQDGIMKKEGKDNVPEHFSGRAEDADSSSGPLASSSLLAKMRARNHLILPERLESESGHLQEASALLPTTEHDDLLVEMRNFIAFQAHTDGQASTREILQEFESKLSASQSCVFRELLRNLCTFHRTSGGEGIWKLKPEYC
UniProt Q58WW2, sequence (Q58WW2 whole entry, looked up): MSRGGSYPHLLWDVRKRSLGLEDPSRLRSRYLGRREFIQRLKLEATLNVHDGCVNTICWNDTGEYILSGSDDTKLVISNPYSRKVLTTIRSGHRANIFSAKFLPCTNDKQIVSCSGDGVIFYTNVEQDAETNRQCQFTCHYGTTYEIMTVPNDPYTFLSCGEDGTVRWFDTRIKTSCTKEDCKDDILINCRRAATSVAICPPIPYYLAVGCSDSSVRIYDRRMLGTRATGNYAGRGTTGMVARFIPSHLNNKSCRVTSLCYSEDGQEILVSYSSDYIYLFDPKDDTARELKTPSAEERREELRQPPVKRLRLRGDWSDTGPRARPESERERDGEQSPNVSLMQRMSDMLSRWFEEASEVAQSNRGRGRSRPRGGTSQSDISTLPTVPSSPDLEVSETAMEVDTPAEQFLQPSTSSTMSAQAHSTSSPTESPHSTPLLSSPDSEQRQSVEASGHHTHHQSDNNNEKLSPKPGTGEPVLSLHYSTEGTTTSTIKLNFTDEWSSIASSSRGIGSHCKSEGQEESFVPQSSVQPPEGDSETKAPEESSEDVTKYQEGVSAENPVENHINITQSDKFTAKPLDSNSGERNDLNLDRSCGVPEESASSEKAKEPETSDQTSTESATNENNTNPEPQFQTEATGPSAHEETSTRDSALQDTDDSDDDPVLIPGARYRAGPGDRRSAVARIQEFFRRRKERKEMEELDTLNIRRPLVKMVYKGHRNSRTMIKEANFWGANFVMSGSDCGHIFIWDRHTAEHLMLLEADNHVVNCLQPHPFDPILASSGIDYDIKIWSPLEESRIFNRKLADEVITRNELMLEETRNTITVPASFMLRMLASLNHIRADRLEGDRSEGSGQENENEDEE
UniProt Q96DA6, sequence (Q96DA6 whole entry, looked up): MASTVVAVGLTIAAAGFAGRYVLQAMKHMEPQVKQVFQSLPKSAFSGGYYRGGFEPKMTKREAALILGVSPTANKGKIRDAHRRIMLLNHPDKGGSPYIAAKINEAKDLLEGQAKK
UniProt Q9H773, sequence (Q9H773 whole entry, looked up): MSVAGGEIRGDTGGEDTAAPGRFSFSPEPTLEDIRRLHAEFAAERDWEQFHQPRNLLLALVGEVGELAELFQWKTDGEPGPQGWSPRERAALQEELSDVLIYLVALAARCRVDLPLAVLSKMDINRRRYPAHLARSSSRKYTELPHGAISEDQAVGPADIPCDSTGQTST
UniProt Q9H4H8, sequence (Q9H4H8 whole entry, looked up): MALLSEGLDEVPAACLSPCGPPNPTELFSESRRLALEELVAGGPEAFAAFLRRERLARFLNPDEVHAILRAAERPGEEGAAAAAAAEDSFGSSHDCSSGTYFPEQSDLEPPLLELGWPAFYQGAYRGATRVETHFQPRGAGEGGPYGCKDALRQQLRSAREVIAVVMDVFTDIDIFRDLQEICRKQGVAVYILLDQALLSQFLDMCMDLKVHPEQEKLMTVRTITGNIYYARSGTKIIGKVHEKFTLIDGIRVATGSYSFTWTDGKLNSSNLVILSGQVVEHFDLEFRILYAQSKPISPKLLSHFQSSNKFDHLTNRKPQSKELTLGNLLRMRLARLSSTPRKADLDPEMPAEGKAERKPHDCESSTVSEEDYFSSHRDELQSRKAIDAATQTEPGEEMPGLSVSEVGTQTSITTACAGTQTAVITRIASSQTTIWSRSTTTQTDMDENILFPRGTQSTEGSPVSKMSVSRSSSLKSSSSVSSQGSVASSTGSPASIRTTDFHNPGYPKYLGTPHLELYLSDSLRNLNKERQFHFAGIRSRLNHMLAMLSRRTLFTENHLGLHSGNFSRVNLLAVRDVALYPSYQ

Target | log2 fold change [1] | log2 fold change (crizotinib) | log2 fold change [2] | log2 fold change [3] | log2 fold change (duvelisib) | log2 fold change (gandotinib) | log2 fold change (tozasertib) | log2 fold change [4] | log2 fold change (doramapimod) | log2 fold change (ispinesib) | log2 fold change (bafetinib) | log2 fold change [5] | log2 fold change (nilotinib) | log2 fold change [6] | log2 fold change (dasatinib) | log2 fold change [7] | log2 fold change [8] | log2 fold change [9] | log2 fold change (tipifarnib) | log2 fold change (mubritinib)
DYRK1A isoform 2 (UniProt Q13627) | 0.008 | -0.181 | 0.045 | -0.107 | -0.025 | -0.102 | -0.051 | 0.042 | 0.014 | -0.059 | -0.073 | 0.02 | -0.005 | -0.056 | -0.098 | -0.047 | 0.021 | -0.046 | -0.042 | 0.034
FAM117A (UniProt Q9C073) | -0.039 | -0.166 | -0.013 | -0.132 | -0.119 | -0.053 | -0.12 | 0.067 | 0.017 | 0.024 | -0.021 | 0.004 | -0.047 | -0.083 | -0.046 | -0.018 | 0.016 | 0.032 | 0.039 | 0.024
EDC3 (UniProt Q96F86) | 0.002 | -0.237 | -0.439 (active) | -0.014 | -0.14 | -0.023 | -0.025 | 0.066 | 0.05 | -0.121 | -0.022 | -0.013 | -0.142 | -0.127 | -0.006 | -0.151 | -0.019 | -0.006 | -0.035 | 0
DCAF6 isoform 3 (UniProt Q58WW2) | -0.008 | 0.132 | 0.026 | -0.054 | 0.025 | -0.024 | -0.034 | -0.058 | 0.056 | 0.027 | -0.071 | 0.009 | 0.009 | 0.02 | 0.008 | -0.013 | -0.016 | 0.031 | 0.027 | 0.017
E2F4 (UniProt Q16254) | 0.04 | -0.029 | 0.024 | -0.095 | 0.027 | -0.034 | 0.086 | -0.019 | 0.024 | -0.103 | -0.053 | -0.026 | -0.016 | -0.141 | -0.095 | 0.012 | -0.007 | -0.006 | -0.009 | 0.01
DTWD2 (UniProt Q8NBA8) | 0.06 | 0.133 | 0.137 | -0.103 | -0.036 | 0.027 | -0.019 | 0 | 0.009 | -0.092 | -0.023 | -0.008 | 0.065 | -0.019 | 0.126 | 0.022 | 0.215 | 0.096 | -0.071 | -0.087
ERCC6 (UniProt Q03468) | -0.12 | 0.061 | 0.011 | -0.127 | 0.044 | 0.017 | -0.051 | -0.103 | 0.053 | 0.152 | -0.775 (active) | -0.016 | 0.041 | -0.087 | -0.043 | -0.021 | 0.129 | -0.094 | 0.019 | 0.059
DCTPP1 (UniProt Q9H773) | -0.025 | 0.142 | 0.179 | -0.177 | 0.072 | -0.004 | 0.024 | -0.064 | -0.002 | 0.203 | -0.053 | 0.105 | 0.008 | -0.013 | 0.068 | -0.025 | 0.073 | 0.029 | 0.074 | 0.047
FAM83D (UniProt Q9H4H8) | -0.018 | -0.061 | 0.021 | 0.014 | 0.001 | -0.308 (active) | 0.025 | 0.08 | -0.009 | 0.064 | -0.022 | 0.145 | -0.069 | -0.088 | -0.241 | 0.016 | -0.073 | -0.027 | -0.107 | 0.023
CYBA (UniProt P13498) | 0.069 | -0.108 | 0.024 | -0.045 | 0.05 | -0.231 | -0.043 | 0.04 | 0.01 | -0.488 (active) | -0.24 (active) | -0.06 | 0.01 | 0.034 | -0.077 | 0.026 | 0.002 | 0.004 | 0 | 0.006
CTSL (UniProt P07711) | 0.025 | -0.489 (active) | -0.02 | 0.021 | -0.07 | 0.006 | -0.081 | -0.013 | 0.018 | -0.199 | -0.261 | -0.046 | 0.041 | 0.103 | 0.14 | 0.004 | 0.013 | 0.045 | 0.145 | -0.006
CTU1 (UniProt Q7Z7A3) | 0.005 | -0.132 | 0.081 | -0.032 | -0.012 | -0.015 | -0.026 | 0.058 | -0.049 | -0.082 | -0.024 | 0.067 | -0.062 | -0.03 | -0.145 | -0.03 | 0.035 | 0.02 | -0.043 | 0.067
DPH5 isoform 5 (UniProt Q9H2P9) | 0.017 | 0.092 | 0.072 | -0.046 | 0.077 | -0.011 | -0.01 | -0.01 | -0.025 | 0.076 | 0.025 | 0.037 | 0.013 | -0.023 | 0.253 (active) | 0.003 | 0.085 | 0.006 | -0.121 | 0.049
DNAJC19 (UniProt Q96DA6) | 0.008 | -0.073 | 0.055 | -0.089 | 0.004 | 0.011 | 0.007 | -0.017 | -0.011 | -0.069 | -0.123 | 0.003 | 0.025 | 0.002 | -0.003 | -0.005 | 0.012 | 0.022 | 0.012 | 0.001
DNAH5 (UniProt Q8TE73) | 0.049 | 0.145 | -0.007 | -0.076 | 0.117 | 0.013 | 0.082 | -0.052 | -0.031 | 0.057 | -0.065 | -0.084 | -0.006 | 0.015 | 0.085 | -0.015 | 0 | -0.06 | 0.267 | 0.032
DDX39A (UniProt O00148) | 0.062 | -0.082 | 0.079 | 0.002 | 0.051 | -0.009 | 0.043 | 0.05 | -0.069 | -0.064 | 0.001 | 0.014 | -0.017 | -0.278 (active) | -0.134 | -0.218 | -0.018 | -0.007 | 0.079 | -0.182
